A selection: hits, their analogues and other compounds. The true share with any hit is near 2.2%.
Ba/F3 V617F tox – reduced viability of JAK2V617F-dependent Ba/F3 cells, primary screen, JAK2V617F inhibitor project, cell-based, Ba/F3 EpoR-JAK2V617F, luminescence; AID 1446, 2008; inhibition, % at 5.6 µM; ATP luminescence; 220,000 tested, 1.1% active;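 active = inhibition above the campaign mean plus 3 SD over all tested compounds, cut at about 24% in these data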;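 also: cytokine-independent growth of Ba/F3 cells driven by EpoR plus mutant JAK2; 0% = DMSO-treated cells and 100% = JAK inhibitor I control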
KLF5 inh – KLF5 expression inhibitors, primary screen, DLD-1 cells, luminescence; DLD-1 KLF5 promoter-luciferase reporter; inhibition, % at 5 µM; 290,000 tested, 0.23% active;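 active = inhibition above a per-plate limit of that plate's mean compound inhibition plus 3 SD, cut at about 60% in these data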;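 also: 0% = DMSO wells and 100% = LY294002 at 200 µM; higher means less KLF5 promoter-driven luciferase light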
IEC-6 cytotox – cytotoxicity in IEC-6 intestinal epithelial cells, primary screen, cytotoxicity control for KLF5 inhibitor project, cell-based, luminescence; inhibition, % at 5 µM; 290,000 tested, 0.78% active; IEC-6 cytotoxicity, luminescence viability;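 also: 0% = plate median of test compound wells and 100% = cytotoxic reference compound wells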
APP transl inh – inhibitors of APP translation via 5'UTR reporter, primary screen, APP 5'UTR luciferase, SH-SY5Y cells; 190,000 tested, 0.82% active; SH-SY5Y APP 5'UTR-luciferase reporter, luminescence; inhibition, % at 2 µM;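 active = inhibition above a set limit, derived from the sample mean plus 3 SD, cut at about 45% in these data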
BaF3 tox – parental Ba/F3 cell viability inhibition, counter-screen for JAK2V617F inhibitor project, murine pro-B, CellTiter-Glo luminescence | 220,000 tested, 1.1% active | CellTiter-Glo ATP luminescence | inhibition, % at 5.6 µM;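 active = inhibition above a per-campaign cutoff, the mean inhibition of all tested compounds plus 3 SD, cut at about 27% in these data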;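 also: 0% = DMSO wells and 100% = JAK Inhibitor I control wells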
aSyn 5UTR inh – MLPCN primary screen, SNCA 5' untranslated region. 300,000 tested, 0.82% active. inhibition, % (tested at 7.5 µM). alpha-synuclein 5'UTR reporter, inhibitor activity; in the data active = inhibition above about 60%;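 also: H4 neuroglioblastoma cells stably carrying SNCA 5'UTR luciferase fusion; 0% = DMSO wells and 100% = positive control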
IEC-6 cytotox cf – cytotoxic compounds in IEC-6 epithelial cells, confirmation, cytotoxicity control, cell-based, luminescence; shares compounds with IEC-6 cytotox; IEC-6 rat intestinal epithelial viability; inhibition, % at 5 µM; 1,900 tested, 63% active;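 also: 0% = vehicle and 100% = reference cytotoxic drug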
Numbers without * were called inactive. Rule as the data show it, unless noted: active = inhibition above about 22%; inactive = the rest.

CNc1nc(-c2ccccn2)nnc1-c1ccccc1 was read as Ba/F3 V617F tox -3, KLF5 inh -49, IEC-6 cytotox 9, APP transl inh 11, BaF3 tox 0 and aSyn 5UTR inh -9.
`COc1ccc2[nH]c(=O)cc(C(=O)O)c2c1` gave Ba/F3 V617F tox -2, KLF5 inh -17, IEC-6 cytotox 5, APP transl inh -17, BaF3 tox 2 and aSyn 5UTR inh -5.
CCS(=O)(=O)c1ncc(Cl)c(C(=O)Nc2ccccc2OC)n1 was read as KLF5 inh 20, IEC-6 cytotox 29*, aSyn 5UTR inh 4 and IEC-6 cytotox cf 19.
Screening O=C(O)c1[nH]c2ccc([N+](=O)[O-])cc2c1-c1ccccc1 returned Ba/F3 V617F tox -3, KLF5 inh 5, IEC-6 cytotox -1, BaF3 tox 1 and aSyn 5UTR inh -9.
Screening CCC1=Nc2cc(C(=O)NCC3CCCO3)ccc2Sc2ccc(Br)cc21 (configuration not stated) returned Ba/F3 V617F tox -1, KLF5 inh 9, IEC-6 cytotox 28*, APP transl inh 17, BaF3 tox 15, aSyn 5UTR inh -59 and IEC-6 cytotox cf 31*.
`Cc1ccc2nc(-c3ccc(O)c(O)c3)cn2c1` gave KLF5 inh -63, IEC-6 cytotox 19 and aSyn 5UTR inh 22.
Screening Cn1cccc1C(=O)OCC(=O)N1c2ccccc2NC(=O)C1(C)C returned Ba/F3 V617F tox 5, KLF5 inh 2, IEC-6 cytotox 1, APP transl inh 3, BaF3 tox 10 and aSyn 5UTR inh 20.
Screening Nc1ccc(C#Cc2ccccc2)cc1 returned Ba/F3 V617F tox -3, KLF5 inh -86, IEC-6 cytotox 3, APP transl inh -7, BaF3 tox 5 and aSyn 5UTR inh 18.
Cc1ccccc1NS(=O)(=O)c1cc2c3c(c1)CC(=O)N3CCC2 was read as KLF5 inh -38, IEC-6 cytotox 2 and aSyn 5UTR inh 6.
CCCCNc1ncnc2c1cnn2-c1ccc(Cl)cc1 was read as Ba/F3 V617F tox 4, KLF5 inh -113, IEC-6 cytotox 19, APP transl inh 34, BaF3 tox 9 and aSyn 5UTR inh -137.
`COc1ccc2oc(-c3ccccc3[N+](=O)[O-])cc(=O)c2c1` gave Ba/F3 V617F tox 65*, KLF5 inh -28, IEC-6 cytotox 44*, APP transl inh 2, BaF3 tox 53*, aSyn 5UTR inh 7 and IEC-6 cytotox cf 48*.
Screening COC(=O)c1ccc(NC(=O)c2nc(S(=O)(=O)Cc3cccc(C)c3)ncc2Cl)cc1 returned KLF5 inh 14, IEC-6 cytotox 43*, aSyn 5UTR inh inconclusive and IEC-6 cytotox cf 14.
For O=C(NCC1OCCc2ccccc21)c1cc(COc2c(F)cccc2F)on1 (configuration not stated) the results were Ba/F3 V617F tox 98*, KLF5 inh 36, IEC-6 cytotox 82*, APP transl inh -4, BaF3 tox 103*, aSyn 5UTR inh -7 and IEC-6 cytotox cf -10.
Screening CCOc1ccc(S(=O)(=O)N2CCN=C2c2ccccc2)cc1 returned KLF5 inh 23, IEC-6 cytotox 26*, aSyn 5UTR inh -27 and IEC-6 cytotox cf 23*.
`CC(=O)Nc1cccc(NC(=O)CSc2ccc(-c3ccccn3)nn2)c1` gave Ba/F3 V617F tox -2, KLF5 inh -18, IEC-6 cytotox 6, APP transl inh 0, BaF3 tox 2 and aSyn 5UTR inh 52.
O=C1C(=O)N(C/C=C/c2ccccc2)c2ccccc21 was read as KLF5 inh 5, IEC-6 cytotox 89*, aSyn 5UTR inh -40 and IEC-6 cytotox cf 65*.
